TMEM16A inh: TMEM16A chloride channel inhibitors, primary screen, cell-based, HTS; HEK293 TMEM16A/YFP iodide influx fluorescence, ionomycin; Anoctamin-1 (Mus musculus), Q8BHY3; 1.2% of 310,000 active; AID 588511, 2011; normalized B-score (activity score, 25-100; higher = stronger inhibition) at 10 µM;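 active = ratio plate-corrected score three or more library SD toward inhibition, starting fluorescence score within five deviations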;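 note: score derived from kinetic fluorescence span divided by baseline fluorescence per well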
TLR9-MyD88 inh: inhibitors of TLR9-MyD88 association in cells, primary screen, cell-based, CHO, BLA complementation, fluorescence. Toll-like receptor 9 (Homo sapiens) + Myeloid differentiation primary response protein …. CCF4 FRET ratio. inhibition, % at 4.98 µM. 0.21% of 340,000 active;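 active = inhibition above the mean over all tested compounds plus 3 SD, cut at about 21% in these data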
TMEM16A act: TMEM16A chloride channel activators or potentiators, primary screen, cell-based, HTS; Anoctamin-1 (Mus musculus), Q8BHY3; HEK293 TMEM16A/YFP-H148Q/I152L, iodide quench fluorescence; active compounds read low; B-score at 10 µM; 0.3% of 340,000 active;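 active = fluorescence-ratio B-score plate-corrected deviation score at least 3 library SD below zero, with starting fluorescence score within 5 deviations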;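 note: channel opened by trigger with iodide after compound preincubation; score built on the fluorescence ratio of max minus min over baseline; more negative score means more quench and so TMEM16A activation or potentiation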
HTR2A ag: mouse Htr2a agonists via beta-arrestin recruitment, primary screen, cell-based, luminescence. 5-hydroxytryptamine receptor 2A (Mus musculus), P35363. CHO-K1 mHTR2A beta-arrestin complementation; percent of 30 µM serotonin response. activation, % at 7.6 µM. 0.66% of 360,000 active. AID 624169, 2012;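 active = activation above a run cutoff, the mean activation of all tested compounds plus 3 SD, cut at about 14% in these data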
TLR4-MyD88 BLA: inhibitors of TLR4-MyD88 association in cells, primary screen, cell-based, HeLa CL3-4, BLA complementation, FRET ratio; HeLa CL3-4 TLR4/MyD88 BLA complementation; 0.18% of 200,000 active; Toll-like receptor 4 (Homo sapiens) + Myeloid differentiation primary response protein …; inhibition, % at 8.4 µM; in the data active = inhibition above about 25%
NOD2-RIPK2 inh: NOD2-RIPK2 binding disruptors in cells, primary screen, fluorescence, CHO cells, BLA complementation; AID 624267, 2012; inhibition, % at 4.98 µM; 0.38% of 360,000 active; Receptor-interacting serine/threonine-protein kinase 2 (Homo sapiens), O43353; CCF4 ratio; in the data active = inhibition above about 21%
MOR ag counter: OPRM1 agonists via beta-arrestin recruitment, confirmation, counter-screen for mouse HTR2A agonist project, cell-based, luminescence, single concentration; shares compounds with HTR2A ag; U2OS OPRM1 beta-arrestin PathHunter; DMSO 0%, DAMGO 9.3 µM 100%; activation, % at 9.3 µM; 5.3% of 2,300 active; AID 624380, 2012;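 active = mean activation above the mean of DMSO-only wells plus 3 SD, cut at about 0.5% in these data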
Target sequence (P35372 whole entry, looked up): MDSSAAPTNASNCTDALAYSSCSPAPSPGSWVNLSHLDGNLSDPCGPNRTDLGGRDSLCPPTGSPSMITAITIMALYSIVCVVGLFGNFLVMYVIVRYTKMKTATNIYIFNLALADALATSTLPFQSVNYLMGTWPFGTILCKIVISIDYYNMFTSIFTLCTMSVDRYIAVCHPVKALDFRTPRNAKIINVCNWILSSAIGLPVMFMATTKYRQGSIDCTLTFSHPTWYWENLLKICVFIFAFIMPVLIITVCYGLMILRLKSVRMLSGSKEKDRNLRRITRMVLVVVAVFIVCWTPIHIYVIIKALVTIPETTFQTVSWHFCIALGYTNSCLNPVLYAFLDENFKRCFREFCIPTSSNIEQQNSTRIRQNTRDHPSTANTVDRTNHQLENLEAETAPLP
m5-HT2A ag conf: mouse HTR2A agonists, beta-arrestin recruitment, confirmation, cell-based, luminescence, CHO-K1 PathHunter, triplicate | 19% of 2,300 active | shares compounds with HTR2A ag | activation, % at 7.6 µM | DMSO 0%, 30 µM serotonin 100%;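 active = mean activation across triplicates above the hit threshold derived in the original primary screen, cut at about 15% in these data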
A number is an active result; n = inactive; x = no result shown. In the library only some 2.4% were active in any assay of this set; here they are far more common.

SMILES	TMEM16A inh	TLR9-MyD88 inh	TMEM16A act	HTR2A ag	TLR4-MyD88 BLA	NOD2-RIPK2 inh	MOR ag counter	m5-HT2A ag conf
NC(=O)COC(=O)c1ccccc1Nc1ccc(SC(F)F)cc1	n	n	n	n	n	n	x	x
COc1ccc(CC2(CO)CCN(Cc3cc4ccccc4o3)CC2)cc1	25	n	n	40	n	n	n	66
CC(C)(C)CC(=O)Nc1nnc(C(F)(F)F)s1	n	n	n	n	n	n	x	x
Cc1nn(C)c(C(=O)Nc2ccn(C34CC5CC(CC(C5)C3)C4)n2)c1[N+](=O)[O-]	n	n	n	15.1	n	n	n	n
O=C(NC1CCCN(CCc2ccccc2)C1)C1CCCC1 (configuration not stated)	n	n	n	n	x	n	x	x
CC(=O)Nc1nc(SCC(=O)NCc2ccc(F)cc2)[nH]c(=O)c1NC(=O)c1cccs1	n	n	n	n	n	n	x	x
COC(=O)c1ccc2c(=O)n(CCN3CCOCC3)c(SCC(=O)NCc3ccccc3)nc2c1	n	n	n	16	n	n	n	n
COc1cc(C(=O)OCC(=O)NC(=O)C2CCCCC2)ccc1OC(F)F	n	n	n	n	n	n	x	x
CCc1nc2c(OCc3ccccc3)cccn2c1N(C)C(=O)c1ccc2c(c1)OCO2	x	x	x	14	x	n	n	n
CN(C(=O)COC(=O)c1cncc(Br)c1)C1CCCCC1	x	n	n	19	x	n	n	n
CCCc1nc2sc3c(c2c(=O)n1NC(=O)c1ccco1)CC(C)(C)OC3	n	n	n	n	n	n	x	x
c1ccc(Oc2ncnc3ccccc23)cc1	x	n	n	16	x	n	n	n
Cc1c(NC(=O)c2ccc(C(=O)Nc3c(C)n(C)n(-c4ccccc4)c3=O)cc2)c(=O)n(-c2ccccc2)n1C	n	n	n	n	x	n	x	x
O=C1CCN(C(=O)Cc2ccccc2)c2ccccc21	x	n	x	n	x	n	x	x
COC(=O)c1cc2c(C)nn(C)c2s1	n	n	n	23	x	n	n	n
CCOC(=O)C1(C)CCN1C(=O)c1ccc(SC(F)(F)F)cc1 (configuration not stated)	x	x	x	16	x	n	n	n
Cc1ccccc1OCc1nc2ccccc2c(=O)n1/N=C/c1c[nH]c2ccccc12	n	n	n	n	n	n	x	x
CC1=C(C(=O)N(C)C)CC(CC(=O)NCCCN(C)C)C(=O)N1Cc1ccc(C(C)(C)C)cc1 (configuration not stated)	x	n	x	n	x	n	x	x
CCn1cc(/C=C(\NC(=O)c2ccccc2)C(=O)NCCN2CCOCC2)c2ccccc21	x	n	x	n	x	n	x	x
O=C(COc1ccc2c3c(c(=O)oc2c1)CCC3)NC1CCN(Cc2ccccc2)CC1	n	n	n	n	x	n	x	x
COc1c2c(cc3ccc(=O)oc13)CCO2	n	n	n	21.2	x	n	n	n
CCCCCOC(=O)C1=C(C)Nc2nnnn2C1c1ccccc1Cl (configuration not stated)	n	n	n	19	n	n	0.5	n
COc1ccc(OCC(=O)Nc2ccc3c(c2)nc(CCN2CCN(c4ccccn4)CC2)n3C)cc1	x	n	x	n	x	n	x	x
Cc1cc(OCC(=O)OCC(=O)NCc2ccco2)ccc1Cl	n	n	n	15	x	n	n	n
CC(NC(=O)Nc1nnc(C(F)(F)F)s1)(C(F)(F)F)C(F)(F)F	100	n	n	16	n	n	n	n
